# Among all 1,200 compounds or so, about 210 (18%) were called active. Rule as the data show it: active = inhibition above about 30%; inactive = the rest. These entries were drawn from the full list.
# Test: HTRF signal interference by compounds, confirmation, artefact control for SUMOylation inhibitor project, biochemical, uHTS (AID 2069)
# Conditions: HTRF interference counterscreen, fluorescence, at 35 µM, hits give high values
row,SMILES,inhibition
1,Cc1ccc2[nH]c3c(c2c1)CN(C(=O)CN1CCN(c2cccc(C)c2C)CC1)CC3,12.8% (inactive)
2,O=C(COC(=O)c1cc(NS(=O)(=O)c2cccs2)ccc1O)Nc1cc(Cl)ccc1Cl,13.8% (inactive)
3,Fc1ccc(NC(=S)Nc2cccc3ccccc23)cc1F,-11.7% (inactive)
4,Cc1nn2c3c(cnc2c1-c1ccc(Cl)cc1)C(=O)CC(c1ccco1)C3 (stereo unspecified),-0.9% (inactive)
5,CC(=O)Nc1ccc2nc3ccccc3nc2c1,36.7% (active)
6,O=C(NCc1ccccc1)Nc1cccn(Cc2ccccc2Cl)c1=O,1.3% (inactive)
7,O=c1cc(CSc2nnnn2-c2ccccc2)nc(Nc2ccc(F)cc2)[nH]1,3.3% (inactive)
8,Cc1ccc(/C=c2\sc3nc(-c4ccco4)nn3c2=O)o1,-1.1% (inactive)
9,CCOC(=O)c1c(NC(=O)c2ccco2)n(C2CCCCC2)c2nc3ccccc3nc12,21.2% (inactive)
10,Cc1cnc(C(=O)OCC(=O)c2ccc(F)cc2)cn1,-5.75% (inactive)
11,O=c1c(=Nc2ccccc2O)c(=O)c2ccccc12,-6.7% (inactive)
12,O=C1C(NS(=O)(=O)c2cccs2)=C(N2CCN(c3cccc(C(F)(F)F)c3)CC2)C(=O)c2ccccc21,-7.25% (inactive)
13,CCOC(=O)N1CCC(c2cc(=O)n(-c3ccccc3)[nH]2)CC1,2.2% (inactive)
14,N#Cc1c(-c2ccccc2)nc(SCC(=O)N2c3ccccc3Sc3ccccc32)[nH]c1=O,15.3% (inactive)
15,COc1ccc(OC)c(/C=N/NC(=O)CCc2ccc(O)c(O)c2)c1,17.9% (inactive)
16,O=C(O)CSc1cc(C(=O)c2ccccc2O)cn2c(=O)c3c(-c4ccccc4)csc3nc12,7.6% (inactive)
17,O=C(O)c1cc2cccc(S(=O)(=O)N3CCOCC3)c2cc1O,49.6% (active)
18,O=C(NCCNc1ccc2ccccc2c1)c1cccn2c(=O)c3sccc3nc12,5.05% (inactive)
19,N#CC(c1nc2ccccc2nc1N1CCCC1)S(=O)(=O)c1ccccc1 (stereo unspecified),1.75% (inactive)
20,O=[N+]([O-])c1ccc(C=Nc2ccc(Cl)c([N+](=O)[O-])c2)s1,6.5% (inactive)
21,CN(C)CCCn1c(N)c(C#N)c2nc3ccccc3nc21,39.2% (active)
22,Cn1c(-c2ccc(C=O)s2)nc2ccccc21,49.1% (active)
23,O=C(O)/C=C/C(=O)Nc1ccc(O)cc1,-0.1% (inactive)

row,SMILES,inhibition
1,N#C/C(=C\c1ccc(-c2ccc([N+](=O)[O-])cc2)o1)C(=O)Nc1nc(-c2cccs2)cs1,0.8% (inactive)
2,O=C(Nc1ccc2nc(-c3ccco3)c(-c3ccco3)nc2c1)N1CCN(c2ccccn2)CC1,12.2% (inactive)
3,O=[N+]([O-])c1cc(CN2CCN(c3cccc(C(F)(F)F)c3)CC2)c2cccnc2c1O,-18.5% (inactive)
4,CC(=O)c1ccc(-c2ccc(/C=C(/Sc3n[nH]c(C)n3)C(=O)O)o2)cc1,-9.75% (inactive)
5,S=C(Nc1ccc2nc(-c3ccccn3)c(-c3ccccn3)nc2c1)N1CCOCC1,10.8% (inactive)
6,Nc1ccccc1NC1=CC(=O)CC(c2ccco2)C1 (stereo unspecified),16.8% (inactive)
7,S=C(Nc1ccc2nsnc2c1)N1CCCCC1,16.2% (inactive)
8,CN1CCc2cc3c(c4c2[C@H]1[C@H](O)c1ccccc1-4)OCO3,1.95% (inactive)
9,Cc1ccccc1NC(=O)c1ccc(N/N=C/c2ccccc2O)c([N+](=O)[O-])c1,24.7% (inactive)
10,Cc1cccc(C(=O)NC2C(=O)NNC2c2ccc(Cl)cc2)c1 (stereo unspecified),-5.5% (inactive)
11,CCCCN1Cc2c(nc3cc(-c4ccco4)[nH]n3c2=O)C1=O,31.7% (active)
12,Cc1sc2nc3ccc(NCc4ccco4)nn3c(=O)c2c1C,44.4% (active)
13,Cc1ccc(-n2nc3ccc(N)cc3n2)c(C)c1,59.3% (active)
14,Oc1ccc(/C=N/Nc2cc(N3CCCC3)nc(N3CCCC3)n2)cc1,6.25% (inactive)
15,CCOc1cc(/C=C2\C(=O)N(c3ccc(C(N)=O)cc3)N=C2C)ccc1OC(=O)c1cccs1,-9.6% (inactive)
16,CCOC(=O)C1CCCN(c2cc(NCCCO)c([N+](=O)[O-])c3nonc23)C1 (stereo unspecified),-8.1% (inactive)
17,Cc1cccc(NC(=O)CC2Nc3cccc4cccc(c34)NC2=O)c1 (stereo unspecified),-17.8% (inactive)
18,Cc1cccc(NC(=S)Nc2cccc3ccccc23)c1,-3.85% (inactive)
19,O=C(CSc1nnc(-c2ccco2)c(-c2ccco2)n1)c1ccccc1,9% (inactive)
20,CCCCn1c(NC(=O)c2ccc(Br)o2)c(S(=O)(=O)c2ccccc2)c2nc3ccccc3nc21,1.65% (inactive)
21,Cc1ccc(S(=O)(=O)C(C#N)c2nc3ccccc3nc2N2CC(C)OC(C)C2)cc1C (stereo unspecified),4.8% (inactive)
22,Cn1c2ccccc2c(=O)n2c(=O)c3ccccc3cc12,8.7% (inactive)
23,Cc1c(N2C(=O)c3ccc4c5c(ccc(c35)C2=O)CC4)c(=O)n(-c2ccccc2)n1C,39.8% (active)

row,SMILES,inhibition
1,COC(=O)/C(=C\Nc1ccc(Cl)cc1Cl)NC(=O)c1ccc(OC)cc1,0.3% (inactive)
2,COC(=O)Cn1c2ccc(C)cc2c2nc(C)sc21,2.05% (inactive)
3,C=CCn1c(SCC(=O)N2N=C(c3ccco3)CC2c2ccco2)nnc1-c1ccncc1 (stereo unspecified),-5.2% (inactive)
4,Cc1ccc(O)c(CNc2cccc3cccnc23)c1,-18.2% (inactive)
5,O=C(O)c1ccc(NS(=O)(=O)c2ccc3c(c2)C2C=CCC2C(c2ccccc2F)N3)cc1 (stereo unspecified),3.15% (inactive)
6,Cc1cc[n+](-c2[nH]c(=O)sc2/C=N/N=C(\[O-])c2ccncc2)cc1,-1.55% (inactive)
7,Cc1ccc(S(=O)(=O)c2cc3c(=O)n4ccccc4nc3n(Cc3ccco3)c2=N)cc1,-2.55% (inactive)
8,O=C(O)c1ccc(C(=O)Nc2cccc3ccccc23)c(C(=O)O)c1,4.4% (inactive)
9,C[C@@H]1CN=C2N(CCNC(=O)CCC3CCCCC3)[C@H](Cc3ccc(O)cc3)CN21,1.3% (inactive)
10,COc1ccc(Br)cc1C1CC(=O)N2CN(Cc3ccccc3)CSC2=C1C#N (stereo unspecified),-9.75% (inactive)
11,CN(C)c1ccc(NC(=O)c2sc(SCC(=O)Nc3ccc(Br)cc3)nc2N)cc1,8.25% (inactive)
12,O=C(NCCc1ccccc1)c1ccc2nc(-c3ccco3)c(-c3ccco3)nc2c1,12.2% (inactive)
13,COCCn1c(N)c(C#N)c2nc3ccccc3nc21,43.9% (active)
14,CCc1ccc(S(=O)(=O)/N=C2\C=CC(=O)c3ccccc32)cc1,7.75% (inactive)
15,O=C(Nc1cccc2nsnc12)c1ccc(-c2cccc(Cl)c2)o1,25.9% (inactive)
16,Nc1ccc2c(c1)C/C(=C/c1ccco1)C2=O,62.9% (active)
17,Cn1c2ccc(Cl)cc2c2nc3ccccc3nc21,21.9% (inactive)
18,O=C(O)/C=C/C(=O)Nc1ccc2c(c1)NC(=O)CO2,-0.95% (inactive)
19,Cc1cccn2c(=O)c3cc(C#N)c(=NC(=O)c4ccco4)n(Cc4ccco4)c3nc12,23.1% (inactive)
20,Cc1c(N=C2C=CC(=O)c3ccccc32)c(=O)n(-c2ccccc2)n1C,-29.4% (inactive)
21,CCC(NC(=O)Cc1c(C)c2c(cc(C)c3c(C)c(C)oc32)oc1=O)C(=O)O (stereo unspecified),51.6% (active)
22,Cc1cc(-c2csc(N)n2)c(C)n1Cc1ccco1,-4.05% (inactive)
23,Cn1c(=O)cc(C(=O)N/N=C/c2ccc(Cl)cc2)[nH]c1=O,-5.8% (inactive)

row,SMILES,inhibition
1,COc1ccc2cc3c(N)nn(C(=O)Cc4ccc(Cl)cc4)c3nc2c1,23.9% (inactive)
2,CC(=O)c1ccc2c(c1)C1C=CCC1C(C(=O)O)N2 (stereo unspecified),70.7% (active)
3,O=c1nc2s/c(=C\c3ccco3)c(=O)n2nc1Cc1ccc(F)cc1,-3.1% (inactive)
4,COc1ccccc1CNC(=O)COC(=O)c1cc(-c2ccco2)nc2ccccc12,12.6% (inactive)
5,CN1C(=O)c2cccc3c(S(=O)(=O)NCc4ccco4)ccc1c23,11.9% (inactive)
6,COc1ccc(C(c2c(C)[nH]n(-c3ccccc3)c2=O)c2c(C)[nH]n(-c3ccccc3)c2=O)cc1OC,13.3% (inactive)
7,N#Cc1c(N)n(CCNC(=O)c2ccccc2)c2nc3ccccc3nc12,19.1% (inactive)
8,Cc1ccc(N2CSC3=C(C#N)C(c4cccs4)CC(=O)N3C2)cc1 (stereo unspecified),-28.4% (inactive)
9,Cc1c(C(=O)c2ccc(F)cc2F)c2ccccn2c1CCC#N,17.8% (inactive)
10,COCCN(CCOC)c1nc(N)c2c(N)nc3c(c2c1C#N)CC(=O)N3Cc1ccc(Cl)cc1,27.9% (inactive)
11,CN(C)c1cc(Cl)c2nonc2c1N,4.85% (inactive)
12,Nc1ccc2nn(-c3cccc4ccccc34)nc2c1,64.5% (active)
13,CN(CCC#N)C(=O)COC(=O)c1c2c(nc3ccccc13)/C(=C/c1ccco1)CC2,36.5% (active)
14,CCOC(=O)N1CCc2c(sc3c2c(=O)n(Cc2ccccc2)c(=O)n3CC(=O)NCCOC)C1,-6.7% (inactive)
15,O=C(N/N=C/c1ccc([N+](=O)[O-])o1)c1cc2c(ccc3ccccc32)o1,20.9% (inactive)
16,CC1CCCN(c2nc3ccccc3nc2C(C#N)S(=O)(=O)c2ccccc2)C1 (stereo unspecified),11.8% (inactive)
17,CCCS(=O)(=O)c1c(S(=O)(=O)CCC)c2c(N)cccn2c1C(=O)c1ccc(Br)cc1,6.7% (inactive)
18,Cc1ccc(CSc2nnc(SCC(=O)N/N=C/c3c[nH]c4ccccc34)s2)cc1,-3.9% (inactive)
19,COCCn1c(N)c(C(=O)OCc2ccccc2)c2nc3ccccc3nc21,16% (inactive)
20,Cc1cc(C)n(Cc2ccc(C(=O)N/N=C/c3ccc(-c4ccc([N+](=O)[O-])cc4)o3)o2)n1,6.7% (inactive)
21,CSc1nnc(SCc2nc3sc(C(=O)O)c(C)c3c(=O)[nH]2)s1,31.2% (active)
22,COc1cc2c(cc1OC)C(C)=NC1(CCCCC1)C2,31.6% (active)

# From PubChem BioAssay AID2069 (Sanford-Burnham Center for Chemical Genomics, 2009)
